In the library only some 31% were active in any assay of this set; here they are far more common.
CYP2C9 inhib – human CYP2C9 inhibition | P11712 | CYP2C9 Supersomes, luciferin-H conversion, luminescence | inhibition, % at 5 µM | hit rate 20% among 96,000;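 active means blocking of liver enzyme CYP2C9 beyond about 50% at 5 µM, limit read from the data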
Target sequence (P11712 whole entry, looked up): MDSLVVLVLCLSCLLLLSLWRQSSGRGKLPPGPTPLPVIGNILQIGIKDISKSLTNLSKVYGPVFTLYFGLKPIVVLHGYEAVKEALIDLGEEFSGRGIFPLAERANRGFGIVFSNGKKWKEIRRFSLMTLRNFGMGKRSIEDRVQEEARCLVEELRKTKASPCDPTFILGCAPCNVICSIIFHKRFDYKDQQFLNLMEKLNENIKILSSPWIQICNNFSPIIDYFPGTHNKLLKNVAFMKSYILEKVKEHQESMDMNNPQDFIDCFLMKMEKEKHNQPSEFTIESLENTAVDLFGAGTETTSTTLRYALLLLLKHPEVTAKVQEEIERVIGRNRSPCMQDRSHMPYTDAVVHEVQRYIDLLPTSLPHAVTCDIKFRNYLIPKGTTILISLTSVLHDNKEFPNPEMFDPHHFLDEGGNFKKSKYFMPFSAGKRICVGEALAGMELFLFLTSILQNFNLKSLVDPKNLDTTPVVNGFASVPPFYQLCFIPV
CYP2C19 inh – human CYP2C19 inhibition. AID 778. CYP2C19 Supersomes, luciferin-H EGE luminescence, 30 min. P33261. inhibition, % at 5 µM. hit rate 21% among 96,000;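 active means CYP2C19 inhibition above a set limit at 5 µM in the primary screen, cut at about 50% in these data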
CYP2C9 activ – CYP2C9 (human) activation | AID 1024 | activation factor at 5 µM | recombinant CYP2C9, luciferin-H conversion, luminescence; hits give high values; factor 1 = untreated enzyme, 0 = blocked | hit rate 1.4% among 96,000;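 active means activation factor of 2 or more for CYP2C9 at a 5 µM dose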
CYP2C19 act – cytochrome P450 2C19 (human) activation. recombinant CYP2C19, luciferin-H EGE luminescence; hits give high values; 0 = fully inhibited enzyme, 1 = untreated enzyme. activation factor at 5 µM. 96,000 tested, under 10 active. P33261. AID 1025;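 active means activation factor of at least 2 at 5 µM in the primary screen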
A number is an active result.

How did CCSc1ncnc2sc3c(c12)CCC3 do in these assays?
CYP2C9 inhib: inactive; CYP2C19 inh: inactive; CYP2C9 activ: inactive; CYP2C19 act: inactive

What do the screens show for `COc1ccc(CSc2nnc3n(C)c(=O)c4c5c(sc4n23)CCCC5)cc1`?
CYP2C9 inhib: inactive; CYP2C19 inh: inactive; CYP2C9 activ: inactive; CYP2C19 act: inactive

How did Cc1ccc(C(=O)N(Cc2nc(-c3ccc(C)cc3)no2)C(C)C)cc1 do in these assays?
CYP2C9 inhib: inactive; CYP2C19 inh: inactive; CYP2C9 activ: inactive; CYP2C19 act: inactive

How did C=CCn1c(SCC(=O)Nc2ccc3c(c2)OCO3)nnc1-c1cc(Br)ccc1O do in these assays?
CYP2C9 inhib: 82; CYP2C19 inh: inactive; CYP2C9 activ: inactive; CYP2C19 act: inactive

What do the screens show for `Nc1ccc(CCc2nc3ccccc3o2)cc1`?
CYP2C9 inhib: 75.9; CYP2C19 inh: 96.0; CYP2C9 activ: inactive; CYP2C19 act: inactive

How did COc1ccccc1OCc1ccc(C(=O)N2N=C(C(F)F)CC2(O)C(F)F)o1 (stereo not given) do in these assays?
CYP2C9 inhib: 72.7; CYP2C19 inh: inactive; CYP2C9 activ: inactive; CYP2C19 act: inactive

What do the screens show for `O=C(CNC(=O)c1ccco1)OCc1c(F)cccc1Cl`?
CYP2C9 inhib: inactive; CYP2C19 inh: inactive; CYP2C9 activ: inactive; CYP2C19 act: inactive

What do the screens show for `Cc1ccc(OCCCC(=O)Nc2ccc(Br)cc2)cc1`?
CYP2C9 inhib: inactive; CYP2C19 inh: inactive; CYP2C9 activ: inactive; CYP2C19 act: inactive

What do the screens show for `FC(F)(F)c1cccc(N2CCN(CC3CC4C=CC3C4)CC2)c1` (stereo not given)?
CYP2C9 inhib: inactive; CYP2C19 inh: inactive; CYP2C9 activ: inactive; CYP2C19 act: inactive

Results for CCn1c(SCC(=O)NNC(=O)c2ccccc2)nnc1-c1ccncc1 ?
CYP2C9 inhib: inactive; CYP2C19 inh: inactive; CYP2C9 activ: inactive; CYP2C19 act: inactive

How did COc1ccccc1C(=O)Nc1ccc(N2CCN(Cc3ccccc3)CC2)cc1 do in these assays?
CYP2C9 inhib: inactive; CYP2C19 inh: inactive; CYP2C9 activ: 2.5; CYP2C19 act: inactive

How did Cc1ccc(-c2nnc(N3CCN(C(=O)CSc4ncn[nH]4)CC3)c3ccccc23)cc1 do in these assays?
CYP2C9 inhib: 64; CYP2C19 inh: 70; CYP2C9 activ: inactive; CYP2C19 act: inactive

What do the screens show for `CCC(Oc1ccccc1)C(=O)Nc1nc2ccccc2[nH]1` (stereo not given)?
CYP2C9 inhib: 52.0; CYP2C19 inh: inactive; CYP2C9 activ: inactive; CYP2C19 act: inactive

What do the screens show for `CCOC(=O)CN(C(=O)CSc1nnc2c(n1)[nH]c1c(C)cc(C)cc12)c1ccccc1`?
CYP2C9 inhib: inactive; CYP2C19 inh: inactive; CYP2C9 activ: inactive; CYP2C19 act: inactive

How did CC1(C)CC(=O)C2=C(C1)OC(N)=C(C#N)C21CCN(Cc2ccccc2)CC1 do in these assays?
CYP2C9 inhib: 74.1; CYP2C19 inh: 73.0; CYP2C9 activ: inactive; CYP2C19 act: inactive

What do the screens show for `CCCN1C(=O)C(Cc2nc3ccccc3c(=O)n2C)c2ccccc21` (stereo not given)?
CYP2C9 inhib: inactive; CYP2C19 inh: inactive; CYP2C9 activ: inactive; CYP2C19 act: inactive

Results for COC(=O)c1ccccc1NC(=O)Oc1ccc(C(C)C)cc1 ?
CYP2C9 inhib: inactive; CYP2C19 inh: inactive; CYP2C9 activ: inactive; CYP2C19 act: inactive

What do the screens show for `Cc1cc(C)c(C#N)c(SCC(=O)NC(C)(C)C)n1`?
CYP2C9 inhib: inactive; CYP2C19 inh: inactive; CYP2C9 activ: inactive; CYP2C19 act: inactive

Results for O=C(Nc1ccc(N2CCOCC2)cc1)C1CCCN(S(=O)(=O)c2cccc(C(F)(F)F)c2)C1 (stereo not given) ?
CYP2C9 inhib: inactive; CYP2C19 inh: 63.2; CYP2C9 activ: inactive; CYP2C19 act: inactive

How did Cn1c(SCC(=O)C(C)(C)C)nnc1-c1ccncc1 do in these assays?
CYP2C9 inhib: 63.0; CYP2C19 inh: 86.7; CYP2C9 activ: inactive; CYP2C19 act: inactive

What do the screens show for `O=C(OCC(=O)N1c2ccccc2Sc2ccccc21)C1CC(=O)N(Cc2ccco2)C1` (stereo not given)?
CYP2C9 inhib: 88.9; CYP2C19 inh: 70.4; CYP2C9 activ: inactive; CYP2C19 act: inactive

What do the screens show for `CCCCCSc1nnc(-c2cc(Br)ccc2N)c(=O)[nH]1`?
CYP2C9 inhib: 60.0; CYP2C19 inh: inactive; CYP2C9 activ: inactive; CYP2C19 act: inactive

What do the screens show for `Nc1nc(-c2cccc(Br)c2)cs1`?
CYP2C9 inhib: inactive; CYP2C19 inh: 64; CYP2C9 activ: inactive; CYP2C19 act: inactive

What do the screens show for `CC(OC(=O)c1ccco1)C(=O)NC1CCCCC1` (stereo not given)?
CYP2C9 inhib: inactive; CYP2C19 inh: inactive; CYP2C9 activ: inactive; CYP2C19 act: inactive

What do the screens show for `COCCCNC(=O)c1ccc(CS(=O)(=O)c2ccc(OC)cc2)o1`?
CYP2C9 inhib: inactive; CYP2C19 inh: inactive; CYP2C9 activ: inactive; CYP2C19 act: inactive

Results for CC(C)(C)c1ccc(C2CC2C(=O)N/N=C\c2cc3ccccc3nc2Cl)cc1 (stereo not given) ?
CYP2C9 inhib: 61.8; CYP2C19 inh: inactive; CYP2C9 activ: inactive; CYP2C19 act: inactive

How did CCN1CCCC1CNC(=O)C1c2cc(OC)c(OC)cc2C(=O)N(C)C1c1cccnc1 (stereo not given) do in these assays?
CYP2C9 inhib: inactive; CYP2C19 inh: inactive; CYP2C9 activ: inactive; CYP2C19 act: inactive

How did CCOC(=O)c1cc(C(C)=O)n2ccccc12 do in these assays?
CYP2C9 inhib: inactive; CYP2C19 inh: inactive; CYP2C9 activ: inactive; CYP2C19 act: inactive

What do the screens show for `CCCc1cc(C(=O)NCCc2ccccc2)no1`?
CYP2C9 inhib: inactive; CYP2C19 inh: 63.3; CYP2C9 activ: inactive; CYP2C19 act: inactive

Results for Cc1ccc([N+](=O)[O-])cc1-c1[nH]c(-c2ccc(O)c(O)c2)nc1-c1ccccc1 ?
CYP2C9 inhib: 88; CYP2C19 inh: 52; CYP2C9 activ: inactive; CYP2C19 act: inactive

What do the screens show for `COc1cc(OC)cc(C(=O)NCC2CCCO2)c1` (stereo not given)?
CYP2C9 inhib: inactive; CYP2C19 inh: inactive; CYP2C9 activ: inactive; CYP2C19 act: inactive

How did COC(=O)c1ccc(Oc2nc(Nc3ccccc3)nc(N(C)C)n2)cc1 do in these assays?
CYP2C9 inhib: 52; CYP2C19 inh: inactive; CYP2C9 activ: inactive; CYP2C19 act: inactive

What do the screens show for `CC(C)(C)NS(=O)(=O)c1ccc(CCC(=O)NCc2cccnc2)cc1`?
CYP2C9 inhib: 87; CYP2C19 inh: inactive; CYP2C9 activ: inactive; CYP2C19 act: inactive

What do the screens show for `N/C(=N\OC(=O)c1cc(Cl)ccc1Cl)c1cccnc1`?
CYP2C9 inhib: inactive; CYP2C19 inh: 72.1; CYP2C9 activ: inactive; CYP2C19 act: inactive

How did c1ccc2c(c1)CCN(c1nc3cc4c(cc3s1)OCCO4)C2 do in these assays?
CYP2C9 inhib: inactive; CYP2C19 inh: inactive; CYP2C9 activ: inactive; CYP2C19 act: inactive

Results for CCc1nnc(NC(=O)c2ccc(S(=O)(=O)N(CCOC)CCOC)cc2)o1 ?
CYP2C9 inhib: inactive; CYP2C19 inh: inactive; CYP2C9 activ: inactive; CYP2C19 act: inactive

How did O=C(CSc1nc2ncccc2[nH]1)NCc1ccccc1 do in these assays?
CYP2C9 inhib: inactive; CYP2C19 inh: inactive; CYP2C9 activ: inactive; CYP2C19 act: inactive
